25 compounds from PubChem BioAssay (NCATS) can be followed below.

Records with an inconclusive call do not appear. Values without a mark were called inactive. Calls of active or inactive are those of the source. Calls come from the whole dose curve; as a rule, active = well fitted inhibition curve with a large enough effect; inconclusive = small, poorly fitted or top-dose-only effect; inactive = no such curve, though single readings can be large or run the other way.
% is set by controls: 0 for no effect and ±100 for the full control effect; potency is the fitted concentration of half-maximal effect.

This experiment addresses Retinal dehydrogenase 2 (Homo sapiens) (UniProt O94788). Put plainly: qHTS for Inhibitors of the Aldehyde Dehydrogenase Family (ALDH1A2) Confirmation screens (AID 2061314). Note: nearly all actives have a fitted effect of over 65% in size. The following applies: ALDH1A2 enzyme inhibition qHTS confirmation; series mostly up to 45.9 µM; activity, negative = inhibition: at the top concentration.
Turning to `N#Cc1c(-c2ccc(Br)cc2)no[n+]1[O-]`, the Potency is 7.12 µM (active).

For `O=S(=O)(c1ccccc1)N1CCN(c2nc(-c3ccc(Br)cc3)cs2)CC1`, the “activity, negative = inhibition” value is -8.01%.

In the case of `O=C(Nc1nc(-c2ccccc2)cs1)c1ccncc1NS(=O)(=O)c1ccc2ccccc2c1`, the Potency was 7.12 µM (active). Take `COc1ccc(C2=Nn3c(nnc3-c3cc(OC)ccc3OC)SC2)cc1`: the “activity, negative = inhibition” value is -10.6%.

As for `COc1ccc(C2=Nn3c(nnc3-c3ccc(OC)cc3)SC2)cc1`, the “outcome” value is “inactive; activator”. Take `COc1ccc(C2Oc3ccccc3C(=O)N2Cc2ccccc2)cc1COc1ccc(NC(C)=O)cc1` (stereo not given): the Potency was 7.12 µM (active).

Take `FC(F)(F)c1ccc(-c2ccc(CNc3nc(-c4ccccc4C(F)(F)F)nc4ccccc34)cc2)cn1`: the Potency was 25.2 µM (active). For the compound `CN(C)CCCNC(=O)c1ccc(-c2cnc3c(O)cccc3c2)cc1`, the “activity, negative = inhibition” value is -18%.

Consider `COc1ccc(C2=Nn3c(nnc3-c3cccc(OC)c3OC)SC2)c(OC)c1`, for which the “activity, negative = inhibition” value is 57.2%. With `O=C(Nc1cncc(Cc2ccccc2)c1)c1ccc(-c2cccc([N+](=O)[O-])c2)o1`, the Potency was 12.7 µM (active).

Consider `O=C(NCCCCc1ccccc1)C1CCN(c2nc(-c3ccc(Br)cc3)cs2)CC1`, for which the call was inactive.

`FC(F)Oc1ccc(C2=Nn3c(nnc3-c3ccccc3C(F)(F)F)SC2)cc1OCC1CC1`: the Potency was 17.9 µM (active). The same measure, in the same setting: the result for `Cc1ccnc(CC(=S)N2CCN(c3cccc(C(F)(F)F)c3)CC2)c1` reads 12.7 µM (active). For `COc1cc2ncnc(N(C)Cc3csc(C)n3)c2cc1-c1ccc2c(c1)OCO2`, the “activity, negative = inhibition” value is -16.1%. For `O=C(Nc1nc(-c2ccccc2)cs1)c1ccncc1NS(=O)(=O)c1ccc(Cl)cc1`, the Potency was 10.1 µM (active). In the case of `Cc1cc(-c2nnc3n2CCCC3)c(C)n1-c1ccccc1`, the “activity, negative = inhibition” value was -12.9%. As for `COc1ccc(C2=Nn3c(nnc3-c3ccccc3OC)SC2)cc1`, the “activity, negative = inhibition” value is -12.5%. Still for that read-out and setting: the result for `CNc1oc(-c2c[nH]c3ccccc23)nc1C#N` reads -20.1%.

In the case of `Cc1cc(-c2nnc3n2CCCCC3)c(C)n1-c1ccc(Cl)c(Cl)c1`, the Potency was 20.1 µM (active). As for `O=C(CN1C(=O)N/C(=C\c2cn(-c3cccc(C(=O)O)c3)cn2)C1=O)Nc1ccccc1Cl`, the “activity, negative = inhibition” value was -22.9%.

`Cc1cc(C)nc(NC(=S)N2CC3CN(c4ncc(C(F)(F)F)cc4Cl)CC3C2)c1` (stereo not given): the “activity, negative = inhibition” value is -25.9%. Turning to `O=C([C@H](Cc1ccc(O[S+](=O)([O-])c2cccnc2)cc1)N[S+](=O)([O-])c1ccccn1)N1CCN(c2ccccc2)CC1`, the Potency is 7.98 µM (active). For `COc1ccc(-c2nc3ccccc3c(=O)n2Cc2ccco2)cc1COc1ccc(NC(C)=O)cc1`, the Potency was 12.7 µM (active). On to `O=[S+]([O-])(Nc1ccc(-c2nc3ccccc3[nH]2)cc1)c1ccc2c(c1)OCO2`, for which the Potency is 15.9 µM (active). Still for that read-out and setting: the result for `CN1CCN(c2ccc(Nc3nn4c(=O)c5ccccc5nc4s3)cc2)CC1` reads 14.2 µM (active).
